Measured values as given in the supplement of paper PMC6279402.
Where a name gives a salt, the structure may show the parent alone. ± gives the standard deviation of the averaged measurements.

Test system: A549
Assay: relative viability (normalised to negative control = 1, bortezomib = 0) (fraction); higher = less cytotoxic
Conditions: inflammatory serum-free RHB-A with cytokines + LPS; 5 d + 24 h CellTiter-Blue; compound 30 nM; GSK126 pretreatment: 5 uM GSK126

| SMILES | relative viability |
| --- | --- |
| COc1cc(Nc2ncc(F)c(Nc3ccc4c(n3)NC(=O)C(C)(C)O4)n2)cc(OC)c1OC [R406(free base); R406] | 0.92 ± 0.13 |
| Cc1ccc(Nc2nccc(N(C)c3ccc4c(C)n(C)nc4c3)n2)cc1S(N)(=O)=O [Pazopanib Hydrochloride] | 0.972 ± 0.12 |
| CO[C@H]1C(=O)[C@]2(C)[C@@H](OC)C[C@H]3OC[C@@]3(OC(C)=O)[C@H]2[C@H](OC(=O)c2ccccc2)[C@]2(O)C[C@H](OC(=O)[C@H](O)[C@@H](NC(=O)OC(C)(C)C)c3ccccc3)C(C)=C1C2(C)C [Cabazitaxel] | 0.487 ± 0.065 |
| COc1cc(Nc2ncc(F)c(Nc3ccc4c(n3)N(COP(=O)(O)O)C(=O)C(C)(C)O4)n2)cc(OC)c1OC | 0.929 ± 0.03 |
| CC/C(=C(\c1ccccc1)c1ccc(OCCN(C)C)cc1)c1ccccc1 [Tamoxifen citrate] | 0.967 ± 0.075 |
| CC(C)n1nc(-c2cc3cc(O)ccc3[nH]2)c2c(N)ncnc21 | 0.686 ± 0.035 |
| O=C(O)C(=O)O.[NH-][C@@H]1CCCC[C@H]1[NH-].[Pt+2] [Oxaliplatin] | 0.792 ± 0.077 |
| CCOc1ccn(-c2ccc(F)cc2)c(=O)c1C(=O)Nc1ccc(Oc2ccnc(N)c2Cl)c(F)c1 | 0.905 ± 0.21 |
| CC[C@@]1(O)C(=O)OCc2c1cc1n(c2=O)Cc2cc3c(CN(C)C)c(O)ccc3nc2-1 [Topotecan HCl; Topotecan hydrochloride] | 0.421 ± 0.033 |
| CS(=O)(=O)OCCCCOS(C)(=O)=O [Busulfan] | 0.889 ± 0.017 |
| Cc1cccc(-c2[nH]c(C(C)(C)C)nc2-c2ccc3nccnc3c2)n1 | 0.848 ± 0.048 |
| Cn1cnc2c(F)c(Nc3ccc(Br)cc3Cl)c(C(=O)NOCCO)cc21 [AZD6244(Selumetinib)] | 0.401 ± 0.0087 |
| CCC[C@H](NC(=O)/C(C#N)=C/c1cccc(Br)n1)c1ccccc1 | 0.926 ± 0.078 |
| Nc1nc(Cl)nc2c1ncn2[C@H]1C[C@H](O)[C@@H](CO)O1 [Cladribine] | 0.723 ± 0.12 |
| Nc1ncnc2c1c(-c1cccc(OCc3ccccc3)c1)cn2C1CC(CN2CCCC2)C1 (centres undefined) | 0.733 ± 0.037 |
| Cc1c(NC(=O)OC[C@@H]2COCCN2)cn2ncnc(Nc3ccc4c(cnn4Cc4cccc(F)c4)c3)c12 | 0.806 ± 0.16 |
| Oc1ncnc2[nH]ncc12 [Allopurinol] | 0.988 ± 0.076 |
| COc1cc(N2CCC(N3CCN(C)CC3)CC2)ccc1Nc1ncc(Cl)c(Nc2ccccc2S(=O)(=O)C(C)C)n1 | 0.545 ± 0.012 |
| COc1c2occc2cc2ccc(=O)oc12 [Methoxsalen] | 0.902 ± 0.065 |
| Nc1ccn([C@@H]2O[C@H](CO)[C@@H](O)C2(F)F)c(=O)n1 [Gemcitabine hydrochloride; Gemcitabine HCl] | 0.396 ± 0.12 |
| CO[C@H]1C[C@@H]2CC[C@@H](C)[C@@](O)(O2)C(=O)C(=O)N2CCCC[C@H]2C(=O)O[C@H]([C@H](C)C[C@@H]2CC[C@@H](O)[C@H](OC)C2)CC(=O)[C@H](C)/C=C(\C)[C@@H](O)[C@@H](OC)C(=O)[C@H](C)C[C@H](C)/C=C/C=C/C=C/1C [Sirolimus; RAPAMYCIN; Rapamycin(Sirolimus); Rapamycin] | 0.576 ± 0.08 |
| COc1cc2nccc(Oc3ccc(NC(=O)C4(C(=O)Nc5ccc(F)cc5)CC4)cc3)c2cc1OC [XL184; Cabozantinib] | 0.903 ± 0.061 |
| CC[C@@H]1C(=O)N(C)c2cnc(Nc3ccc(C(=O)NC4CCC(N5CCN(CC6CC6)CC5)CC4)cc3OC)nc2N1C(C)C (some centres undefined) [BI6727 (Volasertib)] | 0.404 ± 0.1 |
| CC(=O)Nc1cccc(-n2c(=O)n(C3CC3)c(=O)c3c(Nc4ccc(I)cc4F)n(C)c(=O)c(C)c32)c1 | 0.144 ± 0.01 |
| O=C(NOCC(O)CO)c1cc(Br)c(F)c(F)c1Nc1ccc(I)cc1F (centres undefined) | 0.407 ± 0.025 |
| C#CCC(Cc1cnc2nc(N)nc(N)c2n1)c1ccc(C(=O)N[C@@H](CCC(=O)O)C(=O)O)cc1 (some centres undefined) [pralatrexate] | 0.878 ± 0.027 |
| CC[C@]1(O)C[C@H]2CN(CCc3c([nH]c4ccccc34)[C@@](C(=O)OC)(c3cc4c(cc3OC)N(C=O)[C@H]3[C@@](O)(C(=O)OC)[C@H](OC(C)=O)[C@]5(CC)C=CCN6CC[C@]43[C@@H]65)C2)C1 [Vincristine sulfate] | 0.453 ± 0.072 |
| C[C@]12CC[C@H](O)CC1=CC[C@@H]1[C@@H]2CC[C@]2(C)C(c3cccnc3)=CC[C@@H]12 [Abiraterone] | 0.893 ± 0.12 |
| OCCn1cc(-c2cnc3nnn(Cc4ccc5ncccc5c4)c3n2)cn1 | 0.969 ± 0.045 |
